Results on 20 molecules are retold here after PubChem BioAssay (EPA / NIEHS).

Molecules are shown by their SMILES. Activity calls are given as the source filed them. Rule for the calls: active = hit-call score of the fitted dose curve at least 0.9, where 1 is the maximum; inactive = score below 0.9.

A short description of the assay: ATG_AP_2_CIS: Attagene CIS-FACTORIAL HepG2 Assay for human Activator Protein 2 (AP-2) (AID 2282932). Conditions: HepG2 AP-2 cis-reporter, Attagene transcription factor profiling; actives raise or lower the signal. The method in brief: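 Bidirectional curve fitting against DMSO was applied to reporter mRNA signals from HepG2 cells 24 h after dosing. Cis-promoter reporter units, transiently transfected, were read by RT-PCR plus capillary electrophoresis.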
As to `CCc1c(Br)c(Br)c(Br)c(Br)c1Br`, the molecule was called inactive.

On to `CCC(=O)OCCc1ccccc1`, for which the result was inactive.

Consider `FC(F)(F)C(F)(F)C(F)(F)C(F)(F)C(F)(F)C(F)(F)CCS`, for which the molecule was called inactive.

As to `Cc1cc(C)cc(O)c1`, the molecule was called inactive.

`CN(C)Cc1ccccc1O`: the outcome was inactive.

Turning to `Cc1ccc(S(=O)(=O)OCC(F)(F)C(F)(F)C(F)(F)C(F)(F)C(F)(F)C(F)F)cc1`, the molecule was called inactive.

Turning to `CCCCCC=O`, the outcome was inactive.

With `O=C(O)C(F)(F)C(F)(F)C(F)(F)C(F)(F)F`, the outcome was inactive.

Regarding `O=C(OCCOCCOCCOC(=O)c1ccccc1)c1ccccc1`, the molecule was classed as inactive.

On to `CC(C)=CCCC(C)CCOC(=O)C(C)C` (stereo not given), for which the result was inactive.

With `CC(Cc1ccc(O)c(O)c1)C(C)Cc1ccc(O)c(O)c1` (stereo not given), the result was inactive.

`COC(=O)C1CCC(C(=O)OC)CC1` (stereo not given): the molecule was called inactive.

As to `O=S(=O)(O)c1ccc2ccccc2c1`, the result was inactive.

Turning to `FC(F)(F)C(F)(F)CNCC(F)(F)C(F)(F)F`, the molecule was classed as inactive.

Take `C=CC(=O)OCC(F)(F)C(F)(F)C(F)(F)C(F)(F)C(F)(F)C(F)(F)C(F)(F)F`: the call was inactive.

Take `CCN(CC)c1ccc2c(C)cc(=O)oc2c1`: the call was inactive.

Regarding `Nc1ccc([N+](=O)[O-])cc1O`, the outcome was inactive.

With `C(=C(c1ccccc1)c1ccccc1)c1ccccc1`, the result was inactive.

Consider `C=CC/C=C/C/C=C/C/C=C/C`, for which the outcome was inactive.

Turning to `c1ccc(-c2ccccc2-c2ccccc2)cc1`, the call was inactive.
